According to the supplement of paper PMC10849652:
The full data set covers some 7,900 targets. This sample favours those with a hit. About 0.6% of all pairs of compound and target were hits.

How the values were obtained:
Assay in all cases: log2 fold change, soluble protein after heating vs DMSO (PISA); higher = thermal stabilisation; K562 cells, 10 uM, 30 min; active = over 0.2 and 3.5 SD of the protein, either way, in both replicates (recomputed)
bafetinib = compound: Cc1ccc(NC(=O)c2ccc(CN3CC[C@H](N(C)C)C3)c(C(F)(F)F)c2)cc1Nc1nccc(-c2cncnc2)n1 [bafetinib]
Outline: (§1)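 Values are thermal stability changes relative to control samples and are taken from duplicates. They are stated as log2 fold changes. Before quantification by TMTpro 16plex LC-MS/MS with equalised channel sums, K562 cells at 2×10^6 cells/mL were treated with 10 μM compound for 30 min, heated in aliquots for 3 min across 48°C-58°C, pooled, extracted in PBS with 0.5% NP-40 at 4°C, and centrifuged at 21,000xg for 90 min to give the soluble supernatant.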

[1] = compound: Cc1cccc(CC(=O)N2CCc3c2ccc(-c2cn(C)c4ncnc(N)c24)c3F)n1
Outline: as §1

dasatinib = compound: Cc1nc(Nc2ncc(C(=O)Nc3c(C)cccc3Cl)s2)cc(N2CCN(CCO)CC2)n1 [dasatinib]
Outline: as §1

[2] = compound: Cn1cc(-c2ccc3c(c2)CCN3C(=O)Cc2cccc(C(F)(F)F)c2)c2c(N)ncnc21
Outline: as §1

[3] = compound: Cn1cc(-c2ccc3nnc(C(F)(F)c4ccc5ncccc5c4)n3n2)cn1
Outline: as §1

tipifarnib = compound: Cn1cncc1[C@@](N)(c1ccc(Cl)cc1)c1ccc2c(c1)c(-c1cccc(Cl)c1)cc(=O)n2C [tipifarnib]
Outline: as §1

mubritinib = compound: FC(F)(F)c1ccc(/C=C/c2nc(COc3ccc(CCCCn4ccnn4)cc3)co2)cc1 [mubritinib]
Outline: as §1

[4] = compound: NC(=O)Nc1cc(-c2cccc(F)c2)sc1C(=O)N[C@H]1CCCNC1
Outline: as §1

[5] = compound: NC(=O)c1cnc(N[C@@H]2CCCC[C@@H]2N)nc1Nc1cccc(-n2nccn2)c1
Outline: as §1

[6] = compound: NC1(c2ccc(-c3nc4ccn5c(=O)[nH]nc5c4cc3-c3ccccc3)cc2)CCC1
Outline: as §1

[7] = compound: NCC(=O)Nc1ccc(-n2nc(C(F)(F)F)cc2-c2ccc3c(ccc4ccccc43)c2)cc1
Outline: as §1

entinostat = compound: Nc1ccccc1NC(=O)c1ccc(CNC(=O)OCc2cccnc2)cc1 [entinostat]
Outline: as §1

vorinostat = compound: O=C(CCCCCCC(=O)Nc1ccccc1)NO [vorinostat]
Outline: as §1

citarinostat = compound: O=C(CCCCCCNC(=O)c1cnc(N(c2ccccc2)c2ccccc2Cl)nc1)NO [citarinostat]
Outline: as §1

silmitasertib = compound: O=C(O)c1ccc2c(c1)nc(Nc1cccc(Cl)c1)c1ccncc12 [silmitasertib]
Outline: as §1

[8] = compound: O=C1NC(=O)C(c2cnc3ccccn23)=C1c1cn2c3c(cc(F)cc13)CN(C(=O)N1CCCCC1)CC2
Outline: as §1

[9] = compound: c1cc(OCCN2CCCCC2)cc(-c2n[nH]c3ccc(-c4nnc[nH]4)cc23)c1
Outline: as §1

nilotinib = compound: Cc1cn(-c2cc(NC(=O)c3ccc(C)c(Nc4nccc(-c5cccnc5)n4)c3)cc(C(F)(F)F)c2)cn1 [nilotinib]
Outline: as §1

[10] = compound: Cc1nc(Nc2n[nH]c3c2CN(C(=O)N[C@H](CN(C)C)c2ccccc2)C3(C)C)c2sccc2n1
Outline: as §1

[11] = compound: Cc1ncc(-c2ccnc(Nc3ccc(S(C)(=O)=O)cc3)n2)n1C(C)C
Outline: as §1

Measured: log2 fold change

CFAP36 isoform 2 (UniProt Q96G28)
inactive: bafetinib 0.022 | [1] -0.055 | dasatinib 0.014 | [2] -0.047 | [3] 0.128 | tipifarnib 0.002 | mubritinib 0 | [4] 0.027 | [5] -0.1 | [6] -0.095 | [7] -0.152 | entinostat 0.023 | vorinostat -0.014 | citarinostat -0.022 | silmitasertib 0.131 | [8] -0.025 | [9] 0.065

COPS3 isoform 2 (UniProt Q9UNS2)
inactive: bafetinib -0.19 | [1] -0.295 | nilotinib -0.041 | [10] 0.227 | [11] -0.194 | [3] 0.418 | tipifarnib 0.029 | mubritinib 0.138 | [4] -0.129 | [5] -0.364 | [6] -0.005 | [7] -0.272 | entinostat -0.007 | vorinostat -0.169 | citarinostat -0.14 | silmitasertib 0 | [8] -0.597 | [9] 0.011

CCM2 isoform 2 (UniProt Q9BSQ5)
active: entinostat 0.326
inactive: bafetinib -0.059 | [1] -0.038 | dasatinib -0.003 | [2] 0.043 | [3] -0.021 | tipifarnib -0.024 | mubritinib -0.061 | [4] -0.103 | [6] -0.09 | [7] -0.067 | vorinostat -0.038 | citarinostat -0.073 | silmitasertib 0.048 | [8] -0.136 | [9] 0.069

CRYM-AS1 (UniProt A6NIL9)
inactive: bafetinib 0.063 | [1] 0.048 | nilotinib -0.023 | [10] -0.426 | dasatinib -0.108 | [11] -0.28 | [2] -0.015 | [3] -0.189 | mubritinib 0.114 | [4] 0.038 | [5] -0.014 | [6] 0.27 | [7] 0.042 | entinostat -0.101 | vorinostat 0.014 | citarinostat 0.021 | silmitasertib 0.031 | [8] -0.076 | [9] -0.135

CIR1 (UniProt Q86X95)
UniProt Q86X95, sequence (Q86X95 whole entry, looked up): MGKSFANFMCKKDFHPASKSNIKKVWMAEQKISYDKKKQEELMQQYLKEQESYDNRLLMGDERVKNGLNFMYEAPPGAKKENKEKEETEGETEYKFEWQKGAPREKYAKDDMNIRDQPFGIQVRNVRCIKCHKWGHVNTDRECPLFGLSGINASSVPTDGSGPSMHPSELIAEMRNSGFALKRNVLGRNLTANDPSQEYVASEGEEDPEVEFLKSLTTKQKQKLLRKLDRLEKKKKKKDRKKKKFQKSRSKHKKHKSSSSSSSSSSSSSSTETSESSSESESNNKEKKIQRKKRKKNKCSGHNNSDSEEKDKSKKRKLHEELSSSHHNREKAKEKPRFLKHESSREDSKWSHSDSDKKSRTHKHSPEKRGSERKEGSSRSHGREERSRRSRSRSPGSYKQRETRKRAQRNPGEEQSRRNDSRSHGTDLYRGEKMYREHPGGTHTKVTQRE
inactive: bafetinib 0.001 | [1] -0.091 | dasatinib 0.079 | [2] -0.131 | [3] -0.06 | tipifarnib 0.223 | mubritinib -0.113 | [4] 0.014 | [5] 0.061 | [6] 0.309 | [7] 0.018 | entinostat 0 | vorinostat -0.056 | citarinostat 0.06 | silmitasertib 0.105 | [8] 0.067 | [9] 0.024

CCDC82 (UniProt Q8N4S0)
UniProt Q8N4S0, sequence (Q8N4S0 whole entry, looked up): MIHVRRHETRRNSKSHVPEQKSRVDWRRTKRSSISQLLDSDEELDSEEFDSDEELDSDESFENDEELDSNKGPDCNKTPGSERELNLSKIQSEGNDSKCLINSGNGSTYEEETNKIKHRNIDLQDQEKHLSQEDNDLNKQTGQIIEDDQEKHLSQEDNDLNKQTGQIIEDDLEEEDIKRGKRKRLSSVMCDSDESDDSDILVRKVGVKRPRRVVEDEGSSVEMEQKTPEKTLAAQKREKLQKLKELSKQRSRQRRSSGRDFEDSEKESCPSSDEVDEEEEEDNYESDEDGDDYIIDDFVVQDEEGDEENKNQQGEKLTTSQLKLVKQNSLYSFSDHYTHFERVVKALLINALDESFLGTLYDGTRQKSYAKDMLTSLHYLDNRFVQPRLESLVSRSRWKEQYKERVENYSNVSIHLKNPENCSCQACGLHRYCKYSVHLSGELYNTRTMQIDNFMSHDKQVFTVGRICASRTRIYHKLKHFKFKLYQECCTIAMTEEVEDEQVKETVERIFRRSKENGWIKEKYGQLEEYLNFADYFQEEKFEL
inactive: bafetinib -0.091 | nilotinib 0.018 | [10] -0.017 | dasatinib 0.015 | [11] -0.043 | [2] -0.132 | [3] -0.021 | tipifarnib 0.01 | mubritinib 0.087 | [5] -0.083 | [6] -0.146 | [7] -0.063 | citarinostat 0.023 | silmitasertib 0.047 | [8] -0.169 | [9] 0.046

CCNDBP1 (UniProt O95273)
inactive: bafetinib 0.059 | [1] -0.017 | nilotinib -0.19 | [10] 0.028 | dasatinib 0.023 | [11] 0.21 | [2] -0.055 | [3] -0.197 | mubritinib -0.045 | [4] 0.046 | [5] -0.027 | [6] -0.091 | [7] 0.069 | entinostat -0.036 | vorinostat -0.069 | citarinostat 0.05 | silmitasertib 0.087 | [9] -0.084

CLN3 (UniProt Q13286)
UniProt Q13286, sequence (Q13286 whole entry, looked up): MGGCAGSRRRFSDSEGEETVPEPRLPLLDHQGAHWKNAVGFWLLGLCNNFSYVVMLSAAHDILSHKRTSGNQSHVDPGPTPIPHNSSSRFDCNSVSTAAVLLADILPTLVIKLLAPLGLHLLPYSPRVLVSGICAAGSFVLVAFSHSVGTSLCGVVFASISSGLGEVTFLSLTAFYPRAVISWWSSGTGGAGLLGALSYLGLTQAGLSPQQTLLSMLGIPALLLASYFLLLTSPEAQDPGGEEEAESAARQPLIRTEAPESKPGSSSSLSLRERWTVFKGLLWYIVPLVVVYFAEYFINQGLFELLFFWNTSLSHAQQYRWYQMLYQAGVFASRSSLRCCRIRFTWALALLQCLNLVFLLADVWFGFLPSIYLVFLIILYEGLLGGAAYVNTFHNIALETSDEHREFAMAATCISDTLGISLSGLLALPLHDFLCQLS
inactive: bafetinib -0.099 | nilotinib -0.016 | [10] 0.002 | dasatinib 0.064 | [11] -0.02 | [2] -0.049 | [3] 0.028 | tipifarnib 0.1 | mubritinib 0.09 | [6] -0.112 | [7] -0.124 | citarinostat 0.042 | silmitasertib 0.025 | [8] 0.072 | [9] -0.033

CCDC57 (UniProt Q2TAC2)
UniProt Q2TAC2, sequence (Q2TAC2 whole entry, looked up): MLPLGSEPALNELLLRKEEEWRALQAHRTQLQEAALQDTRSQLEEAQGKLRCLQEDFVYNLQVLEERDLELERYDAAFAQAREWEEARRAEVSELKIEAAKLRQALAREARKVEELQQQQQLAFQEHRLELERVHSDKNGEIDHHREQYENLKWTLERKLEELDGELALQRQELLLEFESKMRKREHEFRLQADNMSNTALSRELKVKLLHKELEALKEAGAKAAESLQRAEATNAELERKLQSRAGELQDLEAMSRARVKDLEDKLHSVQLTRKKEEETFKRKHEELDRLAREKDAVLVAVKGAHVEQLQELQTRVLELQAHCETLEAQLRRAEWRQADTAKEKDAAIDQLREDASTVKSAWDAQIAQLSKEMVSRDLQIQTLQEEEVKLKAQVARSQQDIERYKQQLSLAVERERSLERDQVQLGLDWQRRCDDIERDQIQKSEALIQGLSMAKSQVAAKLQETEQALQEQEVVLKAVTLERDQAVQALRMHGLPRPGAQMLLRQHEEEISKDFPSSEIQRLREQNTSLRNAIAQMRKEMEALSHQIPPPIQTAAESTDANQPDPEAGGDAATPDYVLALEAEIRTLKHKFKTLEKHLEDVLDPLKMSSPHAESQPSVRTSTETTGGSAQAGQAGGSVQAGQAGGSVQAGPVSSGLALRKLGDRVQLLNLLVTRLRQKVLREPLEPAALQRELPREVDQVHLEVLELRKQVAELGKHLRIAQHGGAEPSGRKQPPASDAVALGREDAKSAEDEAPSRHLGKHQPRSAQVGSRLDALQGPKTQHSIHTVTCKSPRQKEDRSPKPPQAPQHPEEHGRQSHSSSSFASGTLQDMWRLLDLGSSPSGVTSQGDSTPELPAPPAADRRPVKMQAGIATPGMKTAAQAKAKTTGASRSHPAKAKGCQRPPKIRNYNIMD
inactive: bafetinib -0.025 | nilotinib -0.044 | [10] -0.023 | [11] -0.021 | [2] 0.068 | [3] -0.021 | tipifarnib -0.023 | mubritinib 0.031 | [4] -0.025 | [6] -0.014 | [7] -0.04 | entinostat -0.031 | citarinostat 0.008 | silmitasertib -0.038 | [8] -0.002 | [9] -0.11

CPNE5 (UniProt Q9HCH3)
inactive: [2] -0.077

CLASP2 (UniProt O75122)
UniProt O75122, sequence (O75122 whole entry, looked up): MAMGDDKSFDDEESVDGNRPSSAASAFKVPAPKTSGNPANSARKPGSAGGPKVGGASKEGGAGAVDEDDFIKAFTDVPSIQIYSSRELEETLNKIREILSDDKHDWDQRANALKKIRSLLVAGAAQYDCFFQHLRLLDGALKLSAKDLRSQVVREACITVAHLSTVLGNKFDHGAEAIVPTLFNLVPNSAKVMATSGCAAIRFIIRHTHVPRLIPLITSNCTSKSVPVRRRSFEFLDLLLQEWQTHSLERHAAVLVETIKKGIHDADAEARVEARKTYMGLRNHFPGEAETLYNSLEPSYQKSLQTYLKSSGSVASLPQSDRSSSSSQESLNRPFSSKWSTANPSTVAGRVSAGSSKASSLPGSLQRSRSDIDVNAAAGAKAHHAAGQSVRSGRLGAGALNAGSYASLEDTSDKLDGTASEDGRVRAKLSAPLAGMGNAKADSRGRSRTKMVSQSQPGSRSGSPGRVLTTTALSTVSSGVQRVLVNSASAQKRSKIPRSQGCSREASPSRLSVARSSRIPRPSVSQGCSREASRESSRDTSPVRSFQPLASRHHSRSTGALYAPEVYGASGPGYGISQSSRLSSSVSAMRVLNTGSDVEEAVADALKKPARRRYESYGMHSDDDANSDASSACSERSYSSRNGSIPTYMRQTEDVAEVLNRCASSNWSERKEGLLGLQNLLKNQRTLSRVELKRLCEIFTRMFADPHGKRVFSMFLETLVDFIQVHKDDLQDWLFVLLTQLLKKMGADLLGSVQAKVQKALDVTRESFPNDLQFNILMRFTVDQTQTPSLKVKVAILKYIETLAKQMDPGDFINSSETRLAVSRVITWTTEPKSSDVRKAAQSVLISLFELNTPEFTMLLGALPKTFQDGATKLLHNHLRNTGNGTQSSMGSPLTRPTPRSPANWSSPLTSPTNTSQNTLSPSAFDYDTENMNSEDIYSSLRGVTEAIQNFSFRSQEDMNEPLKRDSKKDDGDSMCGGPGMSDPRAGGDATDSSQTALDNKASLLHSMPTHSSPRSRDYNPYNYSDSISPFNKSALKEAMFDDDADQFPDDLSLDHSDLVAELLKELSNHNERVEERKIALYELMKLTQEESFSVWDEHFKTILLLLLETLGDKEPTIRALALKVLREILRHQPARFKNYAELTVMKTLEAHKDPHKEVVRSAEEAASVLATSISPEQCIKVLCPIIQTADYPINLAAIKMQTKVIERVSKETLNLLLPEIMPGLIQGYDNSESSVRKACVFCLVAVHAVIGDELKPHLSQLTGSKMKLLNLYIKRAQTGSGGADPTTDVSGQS
inactive: bafetinib -0.098 | nilotinib 0.014 | [10] -0.278 | [11] -0.231 | [2] -0.155 | [3] -0.344 | tipifarnib 0.045 | mubritinib 0.027 | [5] -0.049 | [6] 0.046 | citarinostat 0.143 | silmitasertib 0.083 | [9] 0.08

CD84 (UniProt Q9UIB8)
UniProt Q9UIB8, sequence (Q9UIB8 whole entry, looked up): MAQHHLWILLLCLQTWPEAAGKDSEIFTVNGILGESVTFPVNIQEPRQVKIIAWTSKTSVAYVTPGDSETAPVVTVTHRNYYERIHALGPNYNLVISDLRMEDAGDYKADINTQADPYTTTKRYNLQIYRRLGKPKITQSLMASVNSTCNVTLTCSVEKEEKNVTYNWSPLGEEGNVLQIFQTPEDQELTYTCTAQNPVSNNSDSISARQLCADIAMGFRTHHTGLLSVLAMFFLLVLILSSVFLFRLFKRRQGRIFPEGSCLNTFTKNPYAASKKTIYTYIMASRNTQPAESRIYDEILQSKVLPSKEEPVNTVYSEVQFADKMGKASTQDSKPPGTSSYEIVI
inactive: dasatinib 0.169 | [2] -0.117 | [4] -0.182 | [5] -0.036 | entinostat 0.234 | [8] 0.084

CHPT1 (UniProt Q8WUD6)
UniProt Q8WUD6, sequence (Q8WUD6 whole entry, looked up): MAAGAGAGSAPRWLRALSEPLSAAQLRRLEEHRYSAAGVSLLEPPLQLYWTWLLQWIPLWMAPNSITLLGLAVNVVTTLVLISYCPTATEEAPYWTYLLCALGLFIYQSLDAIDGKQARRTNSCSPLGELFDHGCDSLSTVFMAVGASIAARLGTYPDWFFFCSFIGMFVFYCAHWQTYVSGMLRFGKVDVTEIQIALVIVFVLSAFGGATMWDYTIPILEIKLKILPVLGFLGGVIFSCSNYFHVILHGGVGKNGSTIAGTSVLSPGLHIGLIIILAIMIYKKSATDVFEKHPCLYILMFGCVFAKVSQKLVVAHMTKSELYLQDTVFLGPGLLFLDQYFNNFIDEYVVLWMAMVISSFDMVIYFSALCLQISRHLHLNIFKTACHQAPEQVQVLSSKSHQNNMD
inactive: [1] 0.197 | nilotinib -0.596 | [10] -0.029 | dasatinib -0.074 | [11] -0.017 | [2] 0.011 | [3] -0.027 | tipifarnib -0.192 | mubritinib 0.387 | [4] 0 | [5] -0.039 | [6] -0.059 | entinostat 0.062 | vorinostat 0.066 | citarinostat 0.002 | silmitasertib -0.042 | [8] -0.049 | [9] 0.019

CASK (UniProt O14936)
inactive: dasatinib 0.096 | [5] 0.026

C15orf41 (UniProt Q9Y2V0)
inactive: [1] -0.101 | [2] -0.097 | [3] -0.088 | tipifarnib -0.087 | [4] -0.076 | [5] -0.046 | [7] -0.061 | entinostat -0.01 | vorinostat 0.069 | citarinostat 0.07 | [8] 0.023 | [9] -0.007
active: dasatinib -0.357

CRTC3 (UniProt Q6UUV7)
active: [4] -0.754
inactive: bafetinib -0.018 | [2] -0.002 | [3] -0.019 | tipifarnib -0.302 | mubritinib -0.168 | [6] -0.007 | [7] 0.001 | entinostat 0.057 | silmitasertib 0.098 | [8] 0.025

CDK2AP2 (UniProt O75956)
inactive: bafetinib 0 | nilotinib 0.04 | [10] 0.028 | [11] -0.063 | [2] -0.022 | [3] -0.039 | mubritinib 0.028 | [5] -0.05 | [6] 0.14 | citarinostat 0.009 | silmitasertib -0.094 | [8] -0.062 | [9] -0.1

CSNK1A1 isoform 3 (UniProt P48729)
UniProt P48729, sequence (P48729 whole entry, looked up): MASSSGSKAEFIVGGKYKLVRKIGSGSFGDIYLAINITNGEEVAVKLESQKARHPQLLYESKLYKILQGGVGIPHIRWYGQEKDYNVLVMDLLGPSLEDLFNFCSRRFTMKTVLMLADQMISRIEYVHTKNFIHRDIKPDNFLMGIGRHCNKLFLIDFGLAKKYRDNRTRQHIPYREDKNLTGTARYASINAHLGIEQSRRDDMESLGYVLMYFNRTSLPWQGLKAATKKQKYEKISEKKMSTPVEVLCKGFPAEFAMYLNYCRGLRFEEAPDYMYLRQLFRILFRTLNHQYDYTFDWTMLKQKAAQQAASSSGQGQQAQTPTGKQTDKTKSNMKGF
inactive: bafetinib 0.224 | tipifarnib 0.165 | mubritinib 0.055 | [6] -0.204 | silmitasertib 0

C6orf120 (UniProt Q7Z4R8)
UniProt Q7Z4R8, sequence (Q7Z4R8 whole entry, looked up): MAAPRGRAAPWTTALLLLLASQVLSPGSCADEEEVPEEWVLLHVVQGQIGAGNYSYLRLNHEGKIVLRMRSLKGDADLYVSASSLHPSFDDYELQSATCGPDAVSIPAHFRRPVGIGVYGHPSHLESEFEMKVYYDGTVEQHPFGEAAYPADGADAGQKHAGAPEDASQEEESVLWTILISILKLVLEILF
inactive: bafetinib -0.145 | nilotinib -0.045 | [10] 0.044 | dasatinib 0.029 | [11] -0.048 | [3] -0.032 | tipifarnib 0.026 | [4] 0.068 | [7] -0.018 | entinostat 0.083 | citarinostat 0.031 | [9] -0.141

CAD (UniProt H7BZB3)
inactive: [5] 0.124

CEP128 (UniProt Q6ZU80)
inactive: bafetinib -0.186 | dasatinib 0.046 | [2] -0.026 | tipifarnib -0.016 | mubritinib 0.143 | [4] -0.182 | [5] -0.029 | [6] 0.095 | [7] -0.234 | entinostat -0.112 | citarinostat -0.087 | silmitasertib -0.191 | [9] -0.068
